Among the data in PubChem BioAssay are composite z-score and z-score values, retold here.

Structures are written as SMILES. Activity calls are given as the source filed them. Unless noted, no rule for the calls is given here.

Assay [1] has as its system Wnt5a (protein binding on small-molecule microarray). Description: small molecules binding Wnt5a protein – biophysical, small-molecule microarray, 635/667 nm fluorescence, primary screen (AID 1142).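 Also: fluorescence read at 667 nm with signal to noise per printed feature.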 The settings on record: 635 nm fluorescence, higher = more signal.
Assay [2] is described as follows: ATP-based viability of Huh7 replicon cells – cell-based, CellTiter-Glo luminescence, basal, 48 h, cytotoxicity control for HCV replication inhibitor project, primary screen (AID 1143).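 Also: Huh7 hepatoma cells carrying a hepatitis C replication reporter with no stimulus; test concentration not given here.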 The settings on record: higher = more signal, called active from +8 up or from −8 down. In general terms: A replicon is a self-replicating genome or part of one, used to study replication in cells.

Assay [3] is described as follows: Pseudomonas biofilm growth suppression – PAO1 strain, BacTiter-Glo luminescence, LB-PBS, primary screen (AID 1144). The settings on record: P. aeruginosa PAO1 biofilm, 12 h, higher = more signal.
Assay [4] in a line: basal CRE-LacZ reporter activity in PC12 – cell-based, unstimulated, primary screen (AID 1145). To be noted: no forskolin, luminescence, 4.5 h, higher = more signal, called active from +8 up or from −8 down.
A short description of assay [5]: forskolin-driven CRE-LacZ activity in PC12 – cell-based, CRE-LacZ reporter, forskolin-stimulated, primary screen (AID 1146).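 Also: PC12 cells with 6xCRE LacZ reporter stimulated by forskolin 10 µM; beta-galactosidase reporter signal reflecting CREB driven transcription.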 To be noted: luminescence, 4.5 h, higher = more signal, called active from +8 up or from −8 down.
The target in assay [6] is Streptavidin (Streptomyces avidinii) (UniProt P22629). As to the kind of experiment: compounds binding control protein streptavidin – biophysical, small-molecule microarray, 635/667 nm fluorescence, artefact control for SMM compound annotation, primary screen (AID 1147).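 Also: signal reflects streptavidin binding to arrayed compounds as a control protein.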 The settings on record: higher = more signal.
Streptavidin (Streptomyces avidinii), sequence (P22629 whole entry, looked up): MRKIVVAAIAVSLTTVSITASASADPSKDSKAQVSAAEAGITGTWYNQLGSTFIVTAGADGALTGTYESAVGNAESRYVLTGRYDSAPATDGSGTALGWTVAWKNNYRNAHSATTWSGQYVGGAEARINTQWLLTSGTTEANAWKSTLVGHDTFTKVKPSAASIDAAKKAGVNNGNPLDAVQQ
The nature of assay [7]: probe aInhba binding on compound microarray – biochemical, small-molecule microarray, 635/667 nm fluorescence, primary screen (AID 1148).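 Also: score merges 667nm spot fluorescence with signal-to-noise for antibody binding to printed compounds.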 To be noted: higher = more signal.
Assay [8] has as its target Torsin-1A (Homo sapiens) (UniProt O14656). Description: TOR1A wild-type binding on microarray – cell lysate, small-molecule microarray, lysate, 635/667 nm, primary screen (AID 1149). The settings on record: COS7 hTOR1A-WT lysate, 635 nm fluorescence, higher = more signal.
Assay [9] shares this target. As to the kind of experiment: torsin A mutant lysate binding on microarrays – cell lysate, small-molecule microarray, COS7 lysate, 635/667 nm fluorescence, primary screen (AID 1150).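 Also: score pools 667 nm emission and signal to noise measuring lysate protein binding.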 The settings on record: COS7 hTOR1A mutant lysate, 635 nm fluorescence, higher = more signal.
Assay [10] deals with Sonic hedgehog protein (Shh). As to the kind of experiment: Sonic hedgehog microarray binding compounds – biochemical, small-molecule microarray, 635/667 nm fluorescence, primary screen (AID 1151).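 Also: Shh protein binding to compounds spotted on small-molecule microarray slides; score combines spot fluorescence intensity with signal-to-noise across triplicate slides.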 To be noted: 635 nm fluorescence, higher = more signal.
Assay [11] in a line: optical density shifts of acrAB sulA E. coli – strain DRC41, OD650, 48 h, E. coli filamentation inducer project, primary screen (AID 1152).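 Also: E. coli MC1000 strain DRC41 lacking acrAB efflux pump and sulA.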 The settings on record: higher = more signal, called active from +8 up or from −8 down.
The nature of assay [12]: probe aLefty1 binding on compound microarray – biochemical, small-molecule microarray, 635/667 nm fluorescence, primary screen (AID 1153).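 Also: score merges spot fluorescence with signal-to-noise ratio from the scanned slide images.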 The settings on record: higher = more signal.
A short description of assay [13]: plasmodial surface anion channel blockers, osmotic lysis – cell-based, P. falciparum Indochina, OD700, 1 h, primary screen (AID 1154). The settings on record: P. falciparum Indochina infected RBC osmotic lysis, higher = more signal, called active from +8 up or from −8 down.
Assay [14] is described as follows: plasmodial surface anion channel blockers, osmotic lysis – cell-based, P. falciparum Indochina, OD700, 2 h, primary screen (AID 1155).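 Also: lysis reports solute entry through the parasite surface anion channel PSAC.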 The settings on record: P. falciparum Indochina infected erythrocytes, higher = more signal, called active from +8 up or from −8 down.
A short description of assay [15]: changes in parasitized red cell lysis, either direction – P. falciparum Indochina, OD700, 3 h, PSAC antagonist project, primary screen (AID 1156). To be noted: P. falciparum-infected erythrocytes, osmotic lysis, higher = more signal, called active from +8 up or from −8 down.
Assay [16] is described as follows: plasmodial surface anion channel blockers, osmotic lysis – cell-based, P. falciparum Indochina, OD700, 18 h, primary screen (AID 1157). To be noted: P. falciparum Indochina infected erythrocytes, osmotic lysis OD700, 18 h; higher = more signal, called active from +8 up or from −8 down.
Assay [17] is described as follows: S6 kinase pathway phospho-S6 level changes – cell-based, A549, cytoblot, luminescence, serum-stimulated, primary screen (AID 1158).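 Also: serum-stimulated A549 lung adenocarcinoma cells; signal is phosphorylated S6 detected by cytoblot immunostaining with HRP secondary.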 The settings on record: 5 h, higher = more signal.
Assay [18] concerns the target NADPH oxidase 2 (Homo sapiens) (UniProt P04839). Description: compounds shifting NOX2 Amplex Red fluorescence – cell-based, HEK293-NOX2, PMA-stimulated, NOX inhibitor project, primary screen (AID 1159). Also: test concentration not given here. The settings on record: 45 min, higher = more signal, called active from +8 up or from −8 down.
The target of assay [19] is NADPH oxidase 4 (Homo sapiens) (UniProt Q9NPH5). Description: compounds shifting NOX4 Amplex Red fluorescence – cell-based, HEK293-NOX4, tetracycline-induced, NOX inhibitor project, primary screen (AID 1160). To be noted: HEK293-NOX4, Amplex Red H2O2 fluorescence, 45 min; higher = more signal, called active from +8 up or from −8 down.
NADPH oxidase 4 (Homo sapiens), sequence (Q9NPH5 whole entry, looked up): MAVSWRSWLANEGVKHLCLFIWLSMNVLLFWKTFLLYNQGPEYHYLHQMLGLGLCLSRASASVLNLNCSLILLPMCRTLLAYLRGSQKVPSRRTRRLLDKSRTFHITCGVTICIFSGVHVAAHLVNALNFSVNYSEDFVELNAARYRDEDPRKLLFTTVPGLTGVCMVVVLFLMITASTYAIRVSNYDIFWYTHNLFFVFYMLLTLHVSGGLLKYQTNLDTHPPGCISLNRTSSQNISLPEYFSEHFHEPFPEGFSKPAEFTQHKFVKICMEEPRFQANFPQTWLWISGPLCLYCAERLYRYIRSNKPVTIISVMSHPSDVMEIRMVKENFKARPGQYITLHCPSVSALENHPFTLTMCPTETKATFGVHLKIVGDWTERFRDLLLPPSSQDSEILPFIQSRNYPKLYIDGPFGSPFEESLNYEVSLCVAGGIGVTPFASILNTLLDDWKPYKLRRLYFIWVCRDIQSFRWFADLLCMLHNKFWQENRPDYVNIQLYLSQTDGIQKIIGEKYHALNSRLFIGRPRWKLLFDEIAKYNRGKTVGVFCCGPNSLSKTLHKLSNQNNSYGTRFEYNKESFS
Assay [20] deals with NADPH oxidase 5 (Homo sapiens) (UniProt Q96PH1). Description: compounds shifting NOX5 Amplex Red fluorescence – cell-based, HEK293-NOX5, NOX inhibitor project, primary screen (AID 1161). The settings on record: HEK293-NOX5, ionomycin, 45 min, higher = more signal.
NADPH oxidase 5 (Homo sapiens), sequence (Q96PH1 whole entry, looked up): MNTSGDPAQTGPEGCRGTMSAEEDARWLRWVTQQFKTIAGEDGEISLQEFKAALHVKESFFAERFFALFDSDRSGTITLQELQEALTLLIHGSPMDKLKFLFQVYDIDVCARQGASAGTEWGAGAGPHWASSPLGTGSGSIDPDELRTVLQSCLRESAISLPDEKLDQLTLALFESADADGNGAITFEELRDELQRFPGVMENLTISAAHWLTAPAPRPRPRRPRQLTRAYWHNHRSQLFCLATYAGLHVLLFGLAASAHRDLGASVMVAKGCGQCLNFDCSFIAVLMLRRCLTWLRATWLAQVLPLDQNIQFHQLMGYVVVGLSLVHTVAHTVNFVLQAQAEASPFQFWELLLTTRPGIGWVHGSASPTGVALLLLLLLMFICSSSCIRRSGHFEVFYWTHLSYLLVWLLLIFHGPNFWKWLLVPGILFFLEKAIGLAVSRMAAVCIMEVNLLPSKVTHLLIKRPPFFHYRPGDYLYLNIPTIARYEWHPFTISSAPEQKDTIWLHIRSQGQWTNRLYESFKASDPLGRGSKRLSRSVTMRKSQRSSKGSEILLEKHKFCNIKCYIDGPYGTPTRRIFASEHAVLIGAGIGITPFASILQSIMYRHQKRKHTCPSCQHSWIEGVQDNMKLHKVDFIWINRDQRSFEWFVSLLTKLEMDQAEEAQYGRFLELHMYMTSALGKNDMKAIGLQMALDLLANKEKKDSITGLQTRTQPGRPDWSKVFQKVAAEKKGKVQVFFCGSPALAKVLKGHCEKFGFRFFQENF

NADPH oxidase 2 (Homo sapiens), sequence (P04839 whole entry, looked up): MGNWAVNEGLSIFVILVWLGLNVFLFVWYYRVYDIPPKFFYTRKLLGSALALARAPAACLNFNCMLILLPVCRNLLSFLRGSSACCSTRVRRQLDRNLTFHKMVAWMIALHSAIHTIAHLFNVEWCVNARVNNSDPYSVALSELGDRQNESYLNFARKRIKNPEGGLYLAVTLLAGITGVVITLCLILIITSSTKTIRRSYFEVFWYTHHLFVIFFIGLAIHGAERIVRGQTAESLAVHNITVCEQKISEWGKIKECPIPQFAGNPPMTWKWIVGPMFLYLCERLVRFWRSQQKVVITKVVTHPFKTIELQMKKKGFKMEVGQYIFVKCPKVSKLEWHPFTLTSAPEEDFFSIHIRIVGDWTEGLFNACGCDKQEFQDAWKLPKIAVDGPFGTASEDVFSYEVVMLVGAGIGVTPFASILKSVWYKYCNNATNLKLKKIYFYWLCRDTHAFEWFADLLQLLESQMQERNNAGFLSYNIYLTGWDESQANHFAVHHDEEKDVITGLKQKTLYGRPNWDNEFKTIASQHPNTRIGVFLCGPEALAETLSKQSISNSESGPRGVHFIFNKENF
Torsin-1A (Homo sapiens), sequence (O14656 whole entry, looked up): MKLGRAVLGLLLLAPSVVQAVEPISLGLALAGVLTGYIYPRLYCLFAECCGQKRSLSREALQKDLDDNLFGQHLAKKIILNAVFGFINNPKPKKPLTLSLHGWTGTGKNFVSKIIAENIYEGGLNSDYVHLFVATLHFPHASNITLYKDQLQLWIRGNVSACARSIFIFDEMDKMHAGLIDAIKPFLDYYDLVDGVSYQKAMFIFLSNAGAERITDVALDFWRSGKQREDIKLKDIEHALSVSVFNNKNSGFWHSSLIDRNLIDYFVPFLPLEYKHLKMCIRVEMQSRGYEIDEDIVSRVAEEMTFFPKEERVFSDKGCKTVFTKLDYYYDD

With `C=C(C(=O)CC[C@H](OC(=O)c1cccnc1)c1ccc(OCCO)cc1)C(C)C`, the composite z-score was 0.287 in assay [1]; 0.548 in [6]; -0.0857 in assay [7]; 1.12 in assay [8]; 0.541 in assay [9]; 1.47 in assay [10]. Moreover, the composite z-score in assay [12] turned out to be 0.282. Besides, the z-score in assay [2] is -2.33 (inactive); in assay [3], 0.143 (inactive); in assay [4] it was 17.9 (active); in [5] it was 2.79 (inactive); in [11] it was -0.903 (inactive); in assay [13] it was 23.1 (active). Moreover, the z-score in assay [14] was 5.33 (inactive); in [15], 1.01 (inactive); in assay [16] it was 1.24 (inactive); in assay [17], 0.136; in assay [18], -0.427 (inactive); in assay [19], 0.525 (inactive). The z-score in assay [20] was -1.85.
Turning to `CCCC=C(CCC)[C@@H](NS(=O)(=O)c1cccc2cccnc12)c1ccc(C(=O)OC)cc1`, the composite z-score in [1] is 3.01; in assay [6], 0.358; in [7] it was 2.04; in assay [8], 0.361; in [9], 0.0731; in assay [10] it was -0.187. In assay [12], this compound gave a composite z-score of 0.968. Further, the z-score in assay [2] was -0.0811 (inactive); in assay [3], -0.124 (inactive); in assay [4], -1.13 (inactive); in assay [5], 0.0608 (inactive); in [11], -1.2 (inactive); in assay [13] it was -0.643 (inactive). The z-score in [14] was -0.299 (inactive); in assay [15], -0.722 (inactive); in [16] it was -1.19 (inactive); in [17], 0.393; in assay [18] it was 0.0603 (inactive); in assay [19], 0.212 (inactive). Also, in assay [20], the z-score was determined as 2.
Take `Cc1ccc(N2C(=O)c3ccccc3[C@](C)(C(=O)NC(C)C)[C@@H]2c2ccc(CO)cc2)nc1`: the composite z-score is -0.281 in assay [1]; -1.78 in assay [6]; -0.289 in assay [7]; -3.17 in assay [8]; 0.758 in [9]; -0.974 in assay [10]. The same compound had a composite z-score in [12] of -0.275. Also, the z-score in [2] was 0.328 (inactive); in assay [3] it was 0.306 (inactive); in assay [4], 0.155 (inactive); in assay [5], 0.521 (inactive); in assay [11], 1.07 (inactive); in assay [13] it was 0.641 (inactive). The z-score was 0.414 (inactive) in assay [14]; 0.18 (inactive) in [15]; 0.232 (inactive) in assay [16]; 0.274 in assay [17]; 0.358 (inactive) in assay [18]; -0.357 (inactive) in assay [19]. In [20], the z-score is -0.363.
With `CC(C)(C)N1CC=CC23O[C@@H]4C=CCCOC(=O)C4[C@H]2C(=O)N(CCCO)[C@@H]3C1=O` (stereo not given in full), the composite z-score in assay [1] was -0.213; in assay [6] it was -1.33; in [7] it was -0.23; in [8], -0.253; in assay [9], -0.663; in assay [10] it was 0.398. In [12], this compound showed a composite z-score of -0.289. For the same compound, the z-score in assay [2] is -2.5 (inactive); in assay [3], -0.93 (inactive); in assay [4], 0.451 (inactive); in assay [5], -0.178 (inactive); in [11], 0.471 (inactive); in assay [13], 0.595 (inactive). Moreover, the z-score in [14] is -1.01 (inactive); in assay [15], 0.79 (inactive); in assay [16], -1.49 (inactive); in assay [17] it was 0.682; in assay [18] it was -2.85 (inactive); in assay [19], -2.02 (inactive). Besides, the z-score in assay [20] was -0.648.
